# Values joined by “and” are separate entries in the source; they are usually repeats but may differ in a detail not shown here. Equal values may be shown once. Values without a mark were called inactive. Records with an inconclusive call do not appear. Entries that show only a call come without a potency. Active and inactive are the calls of the source. The call rests on the fitted dose curve.
# Tests used:
# [1] = target: Acetylcholinesterase (Homo sapiens) (UniProt P22303); assay: Acetylcholinesterase (AChE) small molecule antagonists: enzyme-based qHTS assay (AID 1347397); conditions: Potency: AChE enzyme activity inhibition; outcome: AChE enzyme activity inhibition; further: nearly all actives have a fitted effect of over 55% in size; further: potency means the concentration at half of the fitted maximal effect
# Outline: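 First, recombinant human AChE (50 mU/mL as dispensed) received test compound or DMSO. Second, plates stood 30 min at room temperature. Third, DTNB and acetylthiocholine were added, followed by 10 min at room temperature and colorimetric detection.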
# [2] = target: Acetylcholinesterase (Homo sapiens) (UniProt P22303); assay: Acetylcholinesterase (AChE) small molecule antagonists: fluorescence cell-based qHTS assay (AID 1347398); conditions: Potency: AChE activity; outcome: AChE activity; further: nearly all actives have a fitted effect of over 50% in size; further: potency means the concentration at half of the fitted maximal effect
# Outline: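 Homogeneous quantitative HTS format. SH-SY5Y cells seeded at 2,000 per well settle overnight at 37 C. Compound pretreatment runs 30 min (37 C, 5% CO2); substrate/probe mix then reacts 40 min at RT before reading 490/520 nm.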
# [3] = target: Acetylcholinesterase (Homo sapiens) (UniProt P22303); assay: Acetylcholinesterase (AChE) small molecule antagonists: enzyme-based qHTS assay with human liver microsomes (AID 1347399); conditions: Potency: qHTS inhibition; outcome: qHTS inhibition; further: nearly all actives have a fitted effect of over 60% in size
# Outline: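 Recombinant human AChE (50 mU/mL in the enzyme mix) and human liver microsomes (0.25 mg/mL final) were preincubated with compound and NADPH (0.25 mg/mL final) for 30 min at 37 C. Acetylthiocholine/DTNB was then added; thiocholine was read colorimetrically after 10 min at room temperature.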
# Acetylcholinesterase (Homo sapiens), sequence (P22303 whole entry, looked up): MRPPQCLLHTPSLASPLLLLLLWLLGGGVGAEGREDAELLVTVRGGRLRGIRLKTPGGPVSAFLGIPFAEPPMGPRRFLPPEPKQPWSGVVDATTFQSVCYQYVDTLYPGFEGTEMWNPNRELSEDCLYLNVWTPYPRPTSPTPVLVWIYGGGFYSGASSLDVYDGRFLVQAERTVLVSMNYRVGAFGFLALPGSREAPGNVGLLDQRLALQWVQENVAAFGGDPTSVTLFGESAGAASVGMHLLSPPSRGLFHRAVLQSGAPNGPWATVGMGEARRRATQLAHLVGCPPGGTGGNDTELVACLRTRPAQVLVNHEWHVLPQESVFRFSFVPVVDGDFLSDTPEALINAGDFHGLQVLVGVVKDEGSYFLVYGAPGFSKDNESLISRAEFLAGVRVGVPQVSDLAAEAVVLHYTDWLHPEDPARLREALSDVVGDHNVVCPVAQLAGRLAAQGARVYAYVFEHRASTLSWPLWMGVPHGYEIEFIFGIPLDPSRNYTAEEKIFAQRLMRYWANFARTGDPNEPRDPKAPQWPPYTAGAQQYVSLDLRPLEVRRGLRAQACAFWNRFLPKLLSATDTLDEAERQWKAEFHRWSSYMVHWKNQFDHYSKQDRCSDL
smiles,measurement,setting,value
ON(Cc1ccccc1)Cc1ccccc1,Potency,[1],inactive
same,Potency,[2],inactive
CSSc1ccoc1C,Potency,[1],inactive
same,Potency,[2],inactive
same,Potency,[3],inactive
Clc1cc(Cl)c(Cl)nc1Cl,Potency,[1],inactive
same,Potency,[2],inactive
same,Potency,[3],inactive
NC(=O)NS(=O)(=O)c1ccc(Cl)cc1,Potency,[1],inactive
same,Potency,[2],inactive
same,Potency,[3],inactive
NC(N)=NN=C(/C=C/c1ccc([N+](=O)[O-])o1)/C=C/c1ccc([N+](=O)[O-])o1,Potency,[1],inactive
same,Potency,[2],inactive
same,Potency,[3],inactive
CCN1CCCC1CNC(=O)c1cc(S(N)(=O)=O)ccc1OC (configuration not stated),Potency,[1],inactive
same,Potency,[2],inactive
same,Potency,[3],inactive
CCN1CCCC1CNC(=O)c1cc(S(=O)(=O)CC)c(N)cc1OC (configuration not stated),Potency,[1],15.5 µM (active)
same,Potency,[2],13.8 µM (active)
C[C@@H]1CCC[C@H](C)N1CCCC(O)(c1ccccc1)c1ccccn1 (some centres not stated),Potency,[1],inactive
CS(=O)(=O)c1ccc([C@@H](C[C@H]2CCC(=O)C2)C(=O)Nc2cnccn2)cc1Cl,Potency,[1],inactive
same,Potency,[2],inactive
same,Potency,[3],inactive
CC(=O)SCC(CC(=O)c1ccc(C)cc1)C(=O)O (configuration not stated),Potency,[1],inactive
same,Potency,[2],inactive
same,Potency,[3],inactive
Nc1cnn([C@@H]2O[C@H](CO)[C@@H](O)[C@H]2O)c(=O)n1,Potency,[1],inactive
same,Potency,[2],inactive
COc1ccc(-c2cc(=O)c3c(O)cc(O[C@@H]4O[C@H](CO[C@@H]5O[C@@H](C)[C@H](O)[C@@H](O)[C@H]5O)[C@@H](O)[C@H](O)[C@H]4O)cc3o2)cc1O,Potency,[1],inactive
same,Potency,[2],inactive
same,Potency,[3],inactive
Cc1[nH]cnc1-c1ccc(Cl)cc1,Potency,[1],inactive
same,Potency,[2],inactive
same,Potency,[3],inactive
CCC(C)(CCC(C)C)C(=O)O (configuration not stated),Potency,[1],inactive
same,Potency,[2],inactive
COc1ccc2c(c1)C(=O)N(CCc1ccc(S(=O)(=O)NC(=O)NC3CCCCC3)cc1)C(=O)C2(C)C,Potency,[1],inactive
same,Potency,[2],inactive
same,Potency,[3],inactive
Nc1cccnc1N,Potency,[1],inactive
same,Potency,[2],inactive
same,Potency,[3],inactive
CN(C)CCC[C@@]1(c2ccc(F)cc2)OCc2cc(C#N)ccc21,Potency,[1],inactive
Cc1ccc(O)c([C@H](CCN(C(C)C)C(C)C)c2ccccc2)c1,Potency,[1],inactive
CCCCCCOC(=O)NC(=N)c1ccc(NCc2nc3cc(C(=O)N(CCC(=O)OCC)c4ccccn4)ccc3n2C)cc1,Potency,[1],inactive
same,Potency,[2],inactive
same,Potency,[3],inactive
COC(=O)C1=C(C)NC(C)=C(C(=O)OCCN2CCN(C(c3ccccc3)c3ccccc3)CC2)C1c1cccc([N+](=O)[O-])c1 (configuration not stated),Potency,[1],inactive
same,Potency,[2],inactive
same,Potency,[3],inactive
Cc1ccc(N)cc1O,Potency,[1],inactive
same,Potency,[2],inactive
same,Potency,[3],inactive
C=C1CC[C@H]2C[C@@H]1C2(C)C,Potency,[1],inactive
same,Potency,[2],inactive
CSc1nc(NC2CC2)nc(NC(C)(C)C)n1,Potency,[1],inactive
same,Potency,[2],inactive
same,Potency,[3],inactive
CCCCCCCCCCCCCC[P+](CCCC)(CCCC)CCCC,Potency,[1],31.6 µM (active) and 39.9 µM (active)
same,Potency,[2],35.4 µM (active) and 63.3 µM (active)
same,Potency,[3],inactive
N[C@@H](CSCCCO)C(=O)O,"activity change, negative = inhibition",[1],1.52% [at 23.6 µM]
same,"activity change, negative = inhibition",[2],1.96% [at 23.8 µM]
same,"activity change, negative = inhibition",[3],-0.67% [at 23.6 µM]
CCOC(=O)c1ccccc1O,Potency,[1],inactive
same,Potency,[2],inactive
same,Potency,[3],inactive
CCOc1ncc(F)c(=O)[nH]1,Potency,[1],inactive
same,Potency,[2],inactive
same,Potency,[3],inactive
CCCCCCOC(=O)c1ccccc1,Potency,[1],inactive
same,Potency,[2],inactive
same,Potency,[3],inactive
COc1cc2nc(N3CCN(C(=O)c4ccco4)CC3)nc(N)c2cc1OC,"activity change, negative = inhibition",[1],-11.6% [at 23.6 µM]
same,"activity change, negative = inhibition",[2],-22.9% [at 23.8 µM]
same,"activity change, negative = inhibition",[3],-0.588% [at 23.6 µM]
Cc1nccn1CC1CCc2c(c3ccccc3n2C)C1=O (configuration not stated),Potency,[1],inactive
same,Potency,[2],15.5 µM (active)
same,Potency,[3],inactive
CCNS(=O)(=O)c1ccc(C)cc1,Potency,[1],inactive
same,Potency,[2],inactive
same,Potency,[3],inactive
CCN(CC)CCNC(=O)COc1ccc(Cl)cc1,Potency,[1],inactive
same,Potency,[2],inactive
same,Potency,[3],inactive
CCOC(=O)C1CC(=O)C(=C(O)C2CC2)C(=O)C1 (configuration not stated),Potency,[1],inactive
same,Potency,[2],inactive
same,Potency,[3],inactive
CC1(C)[C@@H](O)CC[C@]2(C)[C@H]3C(=O)C=C4[C@@H]5C[C@@](C)(C(=O)O)CC[C@]5(C)CC[C@@]4(C)[C@]3(C)CC[C@@H]12,Potency,[1],inactive
same,Potency,[2],inactive
same,Potency,[3],inactive
CCC(CO)(CO)COCC(CC)(CO)CO,Potency,[1],inactive
same,Potency,[2],inactive
same,Potency,[3],inactive
COCCc1ccccn1,Potency,[1],inactive
same,Potency,[2],inactive
same,Potency,[3],inactive
CCCn1cc[n+](C)c1C,Potency,[1],inactive
same,Potency,[2],inactive
same,Potency,[3],inactive
O=[N+]([O-])c1cc(Cl)c(Cl)c(Cl)c1Cl,Potency,[1],inactive
same,Potency,[2],inactive
same,Potency,[3],inactive
Cn1c(N)c(N=O)c(=O)n(C)c1=O,Potency,[1],inactive
same,Potency,[2],inactive
same,Potency,[3],inactive
CN[C@H]1CC[C@@H](c2ccc(Cl)c(Cl)c2)c2ccc(S(N)(=O)=O)cc21,Potency,[1],inactive
same,Potency,[2],35.6 µM (active)
same,Potency,[3],inactive
Cc1c(C)c([N+](=O)[O-])c(C(C)(C)C)c([N+](=O)[O-])c1C,Potency,[1],inactive
same,Potency,[2],inactive
same,Potency,[3],inactive
CC(=O)OCC(CCn1cnc2cnc(N)nc21)COC(C)=O,Potency,[1],inactive
same,Potency,[2],inactive
same,Potency,[3],inactive
Cc1cc2c(cc1C(F)(F)F)N(C(=O)Nc1ccc(Oc3cccnc3C)nc1)CC2,Potency,[1],inactive
same,Potency,[2],inactive
same,Potency,[3],inactive
CN(C)CCOCCN(C)CCO,Potency,[1],inactive
same,Potency,[2],inactive
same,Potency,[3],inactive
OCCCC1CCCCC1,Potency,[1],inactive
same,Potency,[2],inactive
same,Potency,[3],inactive
CCCCCCCCCCCC(=O)NCCCN(C)C,Potency,[1],inactive
same,Potency,[2],31.7 µM (active)
same,Potency,[3],inactive

# — PubChem BioAssay (Tox21)
